The list is not random: actives were taken first. Their share in the collection is about 14%.
HCV inhibitor: qHTS Assay for Inhibitors of Hepatitis C Virus (HCV); Huh7.5.1 HCVcc-Cre infection, luciferase reporter, 44 h; Potency, µM (doses to about 41.8 µM), for the others: top-dose activity change, negative = inhibition, actives largely listed as inhibitors; 3.4% of 340,000 active; also: potency is read from the fitted curve at half-maximal effect
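Reporter virus HCVcc-Cre (~0.5 moi) infects cells exposed to compound; seeding density 1,000 cells/well with 4 h settling beforehand. Luminescence, 15 sec read, taken 44 h post-infection following a 15 min RT substrate incubation.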
Marburg entry inh: qHTS for inhibitors of binding or entry into cells for Marburg Virus | Marburg virus pseudotyped entry inhibition, cell reporter | Potency, µM (highest dose often 37.8 µM), inactives show at the top dose activity change, negative = inhibition, actives largely listed as inhibitors | 1.8% of 300,000 active | AID 540276, 2011; calls by dose curve; tested in HEK293 cells; also: potency is read from the fitted curve at half-maximal effect
Lassa entry inh: qHTS for Inhibitors of binding or entry into cells for Lassa Virus; AID 540256, 2011; 1.2% of 300,000 active; Potency, µM (doses to about 37.9 µM), without a hit: at the top dose activity change, negative = inhibition, usual class: inhibitors; Lassa virus pseudotype entry inhibition, cell reporter; calls by dose curve; tested in HEK293 cells; also: potency is read from the fitted curve at half-maximal effect; nearly all actives have a fitted effect of over 50% in size
HCMV inh: qHTS Assay for inhibitors of the human cytomegalovirus (HCMV) | activity change, negative = inhibition, % at 57.5 µM | 4.5% of 410,000 active | HFF cells, HCMV-luciferase reporter, 72 h; stronger effect = lower value; in the data active = activity change below about -60%; inconclusive = no clear call, values can overlap the other calls; inactive = above about -39%
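Luciferase read-out from HCMV-luciferase-infected HFFs (MOI 1 PFU/cell) 72 h post infection at 37C; compounds added after 16 h cell attachment; activity normalized between buffer-only basal and Salinomycin (10uM) inhibitor controls.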
Pf growth 48h: Primary qHTS for delayed death inhibitors of the malarial parasite plastid, 48 hour incubation; P. falciparum luciferase growth in erythrocytes, 48 h; Potency, µM (titrated, usually from 28.7 µM), for the others: top-dose activity change, negative = inhibition, most hits filed as inhibitors; 5.9% of 310,000 active; AID 504832, 2011; also: potency is read from the fitted curve at half-maximal effect
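Compounds are pin-transferred into medium, infected erythrocytes (2% hematocrit, 0.1% parasitemia final) are added, and plates sit one parasite generation at 37 C in 5% CO2. Detection reagent is then added and luminescence measured.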
Pf growth 96h: Primary qHTS for delayed death inhibitors of the malarial parasite plastid, 96 hour incubation; P. falciparum luciferase reporter growth, 96 h; Potency, µM (titrated, usually from 28.7 µM), without a hit: at the highest dose activity change, negative = inhibition, most hits filed as inhibitors; 6.9% of 320,000 active; AID 504834, 2011; also: potency is read from the fitted curve at half-maximal effect
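Parasite growth measured via integrated firefly luciferase reporter in P. falciparum. Infected erythrocytes at 2% hematocrit, 0.05% parasitemia final were treated 96 hours at 37 C under 5% CO2, and luminescence was read.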
An asterisk follows results filed as active; [ ] = another dose, or the depositor's remark. Unless noted, calls follow the shape of the dose curve; as a rule, active = well fitted inhibition curve with a large enough effect; inconclusive = small, poorly fitted or top-dose-only effect, or another doubt; inactive = no such curve, though single readings can be large or run the other way. % is scaled to controls: 0 for no effect and ±100 for the full control effect.

CCNC(=O)N1CCC(n2nccc2NC(=O)CCCc2ccccc2)CC1 was read as Marburg entry inh 16%, Lassa entry inh 24%, HCMV inh -1, Pf growth 48h 1% and Pf growth 96h 13µM*.
Screening O=C(ONC(=O)C1C2C=CC(C2)C1C(=O)NOC(=O)c1ccccc1)c1ccccc1 (stereo not drawn) returned HCV inhibitor inconclusive, Marburg entry inh 4µM*, Lassa entry inh 7.9µM* and HCMV inh -30.
For Cc1ccc(CN2CC(C(=O)N3CCN(c4ccccc4O)CC3)CC2=O)cc1 (stereo not drawn) the results were HCV inhibitor inconclusive, Marburg entry inh 7%, Lassa entry inh 11µM*, HCMV inh -27, Pf growth 48h -13% and Pf growth 96h inconclusive.
`COc1ccc(OC)c(CNS(=O)(=O)c2ccc(-c3coc(C)n3)cc2)c1` gave Lassa entry inh -13%[46.1 µM] and HCMV inh -21.
For O=S1(=O)N[C@H](Cc2ccccc2)COc2cc(F)ccc21 the results were Lassa entry inh 3%[46.1 µM] and HCMV inh -22.
For N#Cc1ccc(C(=O)Nc2ccc3c(c2)N(C2CCCC2)C(=O)c2ccccc2S3)cc1 the results were Lassa entry inh inconclusive and HCMV inh -32.
`COc1ccc(-c2cc(C(F)(F)F)n3nc(C(=O)Nc4ccccc4SC)cc3n2)cc1OC` gave Marburg entry inh 3%[46.1 µM], Lassa entry inh -3%[46.1 µM] and HCMV inh 0.
Screening CN(C)NC(=S)NC(=O)C12CC3CC(CC(C3)C1)C2 returned HCV inhibitor -3%, Marburg entry inh inconclusive, Lassa entry inh -1%, HCMV inh 28, Pf growth 48h inconclusive and Pf growth 96h inconclusive.
Screening CCOc1ccc(OCC(O)CNC2CCN(Cc3ccccc3)CC2)cc1 (stereo not drawn) returned HCV inhibitor inconclusive, Marburg entry inh 1.6µM*, Lassa entry inh 6.3µM*, HCMV inh -64*, Pf growth 48h 2.6µM* and Pf growth 96h 2.3µM*.
Screening COc1ccc(Cc2nc3ccc(C(=O)N4CCN(C)C(C)C4)cc3o2)cc1OC (stereo not drawn) returned HCV inhibitor inconclusive, Marburg entry inh inconclusive, Lassa entry inh inconclusive, HCMV inh -64*, Pf growth 48h 0% and Pf growth 96h -2%.
COc1ccc(N(CC(=O)NC2CC3CCC2C3)S(=O)(=O)c2ccc(C)c([N+](=O)[O-])c2)cc1 (stereo not drawn) was read as HCV inhibitor 2.8µM*, Marburg entry inh inconclusive, Lassa entry inh -17%[46.1 µM], HCMV inh -27, Pf growth 48h inconclusive and Pf growth 96h 8%.
Screening Cc1cc2cc3c(cc2nc1SCC(=O)N1CCN(C(=O)c2ccco2)CC1)OCO3 returned HCV inhibitor inconclusive, Marburg entry inh -24%, Lassa entry inh -30%, HCMV inh 12, Pf growth 48h 13µM* and Pf growth 96h inconclusive.
Screening COc1ccc(COC(=O)NN=C2C[C@@H](O)[C@@H](O)[C@@H]3[C@H]4C(=O)N(c5cccc(Oc6ccccc6)c5)C(=O)[C@@H]4CC[C@H]23)cc1 returned Marburg entry inh 9%[14.2 µM] and Lassa entry inh inconclusive.
Screening Cc1ccc(Cl)cc1OCC(=O)NCCOC(=O)Nc1sc(=S)n(C)c1C returned HCV inhibitor inconclusive, Marburg entry inh -27%, Lassa entry inh -20%, HCMV inh -3, Pf growth 48h 0% and Pf growth 96h -28%.
For O=C(NCc1cccnc1)c1ccc(-c2cc(Cl)ccc2Cl)o1 the results were HCV inhibitor inconclusive, Marburg entry inh inconclusive, Lassa entry inh inconclusive, HCMV inh -7, Pf growth 48h inconclusive and Pf growth 96h 12µM*.
